Compound activity from PubChem BioAssay.
Pyk2 oligo antag – antagonists of Pyk2 self-association, primary screen, Q293 cells, FERM NanoBiT luminescence, HTS; 0.83% of 99,000 active; stronger effect = lower value; z-score (the deposit names both 25 µM and 10 µM); Protein-tyrosine kinase 2-beta (Homo sapiens), Q14289;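 active means Z-score of -3 or lower, scaled per plate to the spread of control and sample wells; inactive means z-score above -3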;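 further: negative z-score means lost luminescence so less FERM oligomerization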
PostGolgi yeast – phenotypic screen on post-Golgi transport, primary screen; 0.9% of 98,000 active; inhibition, % at 10 µM; AID 739, 2007; post-Golgi transport phenotypic cell assay;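 further: yeast cells grown in 1536-well plates; yeast grown about 18 h at 30C before absorbance read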
PostGolgi ctrl – growth inhibition of yeast control strain, primary screen, counter-screen for post-Golgi transport modulator project; efflux-deficient yeast background strain, growth absorbance A615, 16 h; inhibition, % at 10 µM; 5% of 98,000 active; AID 738, 2007
Cav3 T inh – Cav3.2 calcium influx blockers – cell-based, Fluo-4 calcium fluorescence, FDSS, MLSMR library, primary screen | Cav3.2-expressing cells; stronger effect = lower value | 4% of 100,000 active | B-score at 10 µM | AID 449739, 2010;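 active means single-dose well whose peak fluorescence ratio is a statistical outlier from its plate by either plate-standardised score or position-corrected B-score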
* marks the source's active call; other numbers are inactive results; . = no result given. An excerpt weighted towards active compounds, which were near 8% of everything screened. Unless noted, no stated cut-off is given here; in the data, active means inhibition above about 30%; inactive means the rest.

SMILES	Pyk2 oligo antag	PostGolgi yeast	PostGolgi ctrl	Cav3 T inh
O=P(Nc1ccccc1)(Nc1ccccc1)Oc1cccc(Cl)c1	-2.2	-8	16	-7.1*
COc1ccccc1OCC(=O)Nc1ccc(Cl)cc1C(=O)c1ccccc1	-2.2	-2	40*	1.1
COC(=O)CSC1=NN1c1cc(C)nc(N)n1	.	.	.	-0.36
COc1ccc(OC)c(N2C(=O)NC(=O)C(CCc3ccncc3)(CCc3ccncc3)C2=O)c1	0.76	-4	14	1.1
CCOC(=O)C1=C(C)OC(N)=C(C(=O)OCC)C12C(=O)Nc1ccc(Br)cc12 (stereo not given)	0.52	-3	10	-3.8*
CCCCn1c(O)c(C(C)=NC(Cc2c[nH]c3ccccc23)C(=O)OC)c(=O)[nH]c1=O (stereo not given)	-1.5	-6	2	-4.3*
Cc1ccc(N2C(=O)NC(=O)/C(=C/c3ccc(OC(=O)c4cccs4)cc3)C2=O)cc1	-0.51	1	32*	-0.045
O=C(Nc1ccc(OC(=O)N2CCCC2)cc1)N1CCOCC1	-0.21	-2	17	-0.94
C=C(C)[C@H]1CN[C@H](C(=O)O)[C@H]1CC(=O)O	.	.	.	-0.99
O=C(Oc1c(Cl)cc(Cl)c2ccccc12)N1CCCCC1	-0.92	-5	37*	0.017
O=C(Nc1ccc(Cl)cc1C(=O)c1ccccc1)c1ccccc1	-1.7	5	13	.
CN1C[C@H](CNC(=O)OCc2ccccc2)C[C@@H]2c3cccc4c3c(cn4C)C[C@H]21	.	.	.	-4.4*
O=C1CC(N2CCC(n3c(=O)[nH]c4ccccc43)CC2)C(=O)N1c1ccc(F)cc1 (stereo not given)	-0.01	-1	-1	.
O=c1[nH]c(=O)n(Cc2ccco2)c(O)c1C=NCc1cccs1	-0.55	1	-5	-0.66
CC1CCN(S(=O)(=O)c2ccc(NN=C(C#N)C#N)cc2)CC1	.	-1	10	-8.4*
Cc1ccc2c(c1)CC1(CN2C)C(=O)NC(=O)N(CCC2=CCCCC2)C1=O (stereo not given)	-0.28	11	40*	0.67
CC(=NCCCO)c1c(O)n(Cc2ccccc2)c(=O)[nH]c1=O	1.1	.	.	0.77
COC(=O)C1=C(c2cc3ccccc3s2)C[C@@H]2CC[C@H]1N2C(=O)NCc1ccc(F)cc1	.	.	.	-3.4*
Fc1ccc(C2=CCN(C(c3cccs3)c3nnnn3CCc3ccccc3)CC2)cc1 (stereo not given)	-0.7	4	43*	-1.8
CCCCCCCSc1cc(OC)c(CCN(C)C)cc1OC	0.06	4	84*	.
c1ccc(CCn2nnnc2CN2CCC(n3nnc4ccccc43)CC2)cc1	2.1	-6	1	0.77
